Laboratory results as given in the supplement of paper PMC11417369.
± gives the standard deviation of the averaged measurements. Whole data set: some 25,000 sequences, median “ln(normalized median fluorescence intensity)” near 7.9, cut for the highest 2% near 11. For the sample, the highest values were picked, then their nearest neighbours and some sequences at random.

System: PfAP2-I AP2 domain 3 (GST-tagged)
Test: gcPBM binding intensity (ln(normalized median fluorescence intensity)); higher = stronger DNA binding
Outline: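 Binding of GST-tagged P. falciparum DNA-binding domains, expressed in E. coli and used at about 25 μg on average, was carried out for 1 h in 1× PBS containing 1% milk, 0.2 mg/ml BSA, 0.5% salmon testes DNA and 0.03% Triton X-100. The target was an Agilent 4 × 180k array of primer-extended double-stranded 36-bp intergenic genomic probes plus negative controls, read with Alexa488 anti-GST antibody at 488 nm. Binding intensity is the highest Masliner-normalised natural-log median intensity across replicate spots of either probe orientation.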

| Sequence | gcPBM binding intensity (ln) |
| --- | --- |
| TGAATATTCATATGCACACAAATTAATATACATAAT [CACACA_site442] | 8.675 ± 0.021 |
| TTCCAAAAAGTTATTACACACATATGTGCACATATA [CACACA_site6465] | 10 ± 0.4 |
| AACCAATTATATTTACGTACGTACGGTTTTTTATAT [XGTACX_site1291] | 7.94 ± 0.48 |
| TTGTTATGTTTTATTTGTACGTAGGTTTCTATCAAA [XGTACX_site7636] | 8.12 ± 0.35 |
| ACATATACAAGACACACACACAACGTTTTAATAAAT [CACACA_site7017] | 8.12 ± 0.46 |
| TTTTTATTTTCATATGTGCACTTATATATATATATA | 10.82 ± 0.099 |
| AAGACTCTTTGTCCTTGTACATATATTTTTATGTTT [XGTACX_site3711] | 7.76 ± 0.59 |
| CAATATTATAGATATACACACATAATGTGTAAAAAC [CACACA_site6631] | 7.87 ± 0.79 |
| TATGTGCACCCATATACACACACAAATACAATGATA [CACACA_site8295] | 11.3 ± 0.85 |
| AATAATATATATATATATATATATAGATATGTATAT [GTGCAC_negctrl_site653] | 8.04 ± 0.25 |
| TAGAAACTATGTAATGCACACCAAAATAAAATTATT [CACACA_site8578] | 10.4 ± 0.33 |
| TATTCGTGCAATAATGGTACACTTATAAATTATTCA [XGTACX_site1430] | 10.7 ± 0.71 |
| TATGAATGGTTAAGTACACACATATTAATATAGGTA [CACACA_site7606] | 7.79 ± 0.49 |
| TTTATATATTTTGTCGTGCACATTTGGAAAATTACA [GTGCAC_site9776] | 10.8 ± 0.16 |
| ATATTCCTACATACAACACACGACGTTCTCATAAGA [CACACA_site231] | 8.06 ± 0.66 |
| ATTCAATATTTATACACACACACTTTTAATAATTAA [CACACA_site7725] | 8.05 ± 0.55 |
| TATATTTAGAGAGAGACACACAAAGGGACTTACACA [CACACA_site2545] | 7.82 ± 0.71 |
| ATATAGAAAATGCATACACACTTTATAAATATATTT [CACACA_site6553] | 7.92 ± 0.53 |
| TATATATGCATATACATACACACATAACACATACGT [CACACA_site3833] | 8.24 ± 0.39 |
| ATATATATATATTACACACACACAAAAAAAATAAAG [CACACA_site118] | 9.07 ± 0.18 |
| CCATAACTCATATGCACACATAAATATTACATATAT [CACACA_site3821] | 8.87 ± 0.13 |
| AATAAAATAAATATATGTACATATATATAACCATTA [XGTACX_site5549] | 7.59 ± 0.38 |
| ATATATAACGTGCACACACACATTTACGTATGAATA [CACACA_site6948] | 10.975 ± 0.007 |

| Sequence | gcPBM binding intensity (ln) |
| --- | --- |
| AAAATTAAAATATCACGTACGAAGAAAAAATTAAGA [XGTACX_site6437] | 7.86 ± 0.54 |
| AAAAACAAACTGTGCATGCACCAAAAAAAAAAAAAA | 10.4 ± 0.35 |
| GTGGTTATATATTAAGTGCATATTATAATTTTAAAC | 9.56 ± 0.14 |
| GTTCATAAATTAAACACACACACACCCCTGGATACC [CACACA_site3331] | 9.115 ± 0.021 |
| AACAATTATTTATCTACACACTTTTATGTTATTTAC [CACACA_site9] | 7.88 ± 0.67 |
| ACATAATTATTATGCACACATATTTTTATGTATTTA [CACACA_site698] | 10.3 ± 0.48 |
| TAATAATTTTATAAAGTGCATAAAAATAAAAATTTT | 10.6 ± 0.36 |
| CGGATGAATATATATGCACACATCTTTTGTAAAAAT [CACACA_site3190] | 9.16 ± 0.11 |
| CAGTTGTTAATTTGTGTGCACCAAATATTATACATA | 11 ± 0.33 |
| TACAATGAAAAAATAACATGCAATTATATTTCTCTT [TGCATGCA_site833] | 8.23 ± 0.74 |
| AAGTAATTTGTTGACACACACACACGCATACCTATA [CACACA_site7140] | 8.07 ± 0.65 |
| ATATAATATAACAATACGCACACGTATACAAAAAAA [CACACA_site3151] | 8.36 ± 0.41 |
| TTTTTTATTTTGTGCACACACATAAAAATATATATA [CACACA_site761] | 11.2 ± 0.31 |
| TGTTATATAATTTAGCGTACAGGTTATAGGACGGAT [XGTACX_site8823] | 8.5 ± 0.35 |
| AATACATGAATATGTAGTACAGAAAAAAAAAATATA [XGTACX_site1945] | 7.89 ± 0.6 |
| TTTAATTTATATTTTGTGCACATCTTATTATATATA [GTGCAC_site9630] | 10.5 ± 0.21 |
| TATATTTCAGGGGGGAGTACAAATTTTTTTATATAA [XGTACX_site1600] | 11 ± 0.52 |
| GGTATTTATGGACGCGTGCACACACATATGAACAAA | 9.9 ± 0.14 |
| ATATATCATAAATAAATGAAAATATTTTCTATGTGT [CACACA_negctrl_site689] | 7.77 ± 0.62 |
| ATTTATATATATGTATGTACGTATGTGTGTATATGT [XGTACX_site7587] | 8.55 ± 0.27 |
| TTAACATAAATATATACACACCAATGATGGCATTTA [CACACA_site4952] | 7.51 ± 0.52 |
| TAATAACTACAAAAAAAAAAGAAAAATAGAAAAAGG [CACACA_negctrl_site1102] | 7.75 ± 0.67 |
| TAATATATATAACAAGTGCAAAAAAATATAGATATT [GTGCAC_site9625] | 9.38 ± 0.33 |

| Sequence | gcPBM binding intensity (ln) |
| --- | --- |
| TATGTATTTTTATGCACACATGCGTGGCTTATATAA [CACACA_site387] | 10.9 ± 0.13 |
| CATATGATATGTTATACACACACGTATATATGAATT [CACACA_site3446] | 8.03 ± 0.21 |
| ACCCATTTGATAATAATGCACACCACATATATTTAT [CACACA_site3061] | 11 ± 0.63 |
| TATTAAATATATATTACATGCAAAAAAAAAAAACAA [TGCATGCA_site705] | 7.97 ± 0.52 |
| TGTTTTTCATAGTGCACACATAACCAAAAATAGTAT [CACACA_site3150] | 11.5 ± 0.67 |
| ATAGTAATGCATAAATATATATTATATATATATATA [XGTACX_negctrl_site576] | 9.21 ± 0.49 |
| ATAGTTTAATTTATATGTACATATAATATTGATTTG [XGTACX_site7520] | 7.89 ± 0.41 |
| ACATAATATACTATTGTGCACATATATATATATATA [GTGCAC_site9761] | 10.88 ± 0.085 |
| CAAAAAACAACAGATCGTACAAAATATTATATATAT [XGTACX_site2285] | 8.12 ± 0.67 |
| TATATGAACTTATATACACACCATTTTTGTAAATCT [CACACA_site4547] | 7.62 ± 0.54 |
| ATTAATTTTATATATGCACACAAAATATGTTCATAT [CACACA_site9350] | 9.13 ± 0.099 |
| TTATTTATTTATATAGTGCAATAAACACATAAATAG | 10.8 ± 0.47 |
| CTGAAATTAACAAAAGTGCATAAAAATAAAAAATAT [GTGCAC_site9652] | 10.8 ± 0.38 |
| GTGCATAAATCATACACACACACATATATAAATATA [CACACA_site7188] | 10.5 ± 0.65 |
| CCCTTTTATTAAAATTCACACACATAAATTTTTATA [CACACA_site8611] | 8.06 ± 0.41 |
| TTTTGATTAAGTGAATTTTTTTATTTATATAAATAT [TGCATGCA_negctrl_site479] | 7.54 ± 0.56 |
| AATTTTCATTTTAGAAGTACACACAAAAAATAAAAT [XGTACX_site4426] | 8.13 ± 0.22 |
| TATATATATTCTTTAAAACACACGTAAAGAAGAATT [CACACA_site2718] | 7.94 ± 0.62 |
| ACGCAATATTAACAAGTGCATTATAACACATAACAT | 11.3 ± 0.61 |
| CTTGTGCTTTATAGGGTGCACATTTTGTTTTGGTAA [GTGCAC_site9899] | 11 ± 0.46 |
| AATATAAATAAAAACACACACAATGGTACATATATA [CACACA_site3671] | 7.84 ± 0.54 |
| TTTTTTTTATGTATCACACATAATTTTTTATTATGA [CACACA_site5534] | 7.63 ± 0.68 |
| TCTATAAAGTTCCATACATGCGCCATCATTTATATT [TGCATGCA_site195] | 7.97 ± 0.79 |

| Sequence | gcPBM binding intensity (ln) |
| --- | --- |
| TTTTTTGTTATGCGGGTGCATATAATAATGTGATGA | 10.9 ± 0.89 |
| TACAATCTAAAATACACACGCACACCGAAAAAAAAA [CACACA_site3520] | 8.13 ± 0.37 |
| AAAAAAAAAAAAAAAACACACAAACAAATGAATAAA [CACACA_site5769] | 8.76 ± 0.66 |
| TCACTTTTATAATATAATATTCTATATCTTATTTTT [GTGCAC_negctrl_site717] | 7.47 ± 0.47 |
| ACATATTAAATATGAGTGCAATATATATATATATAA | 10.9 ± 0.43 |
| AAATAAATAAATAGAGTGCATATATATATATATTTT | 10.01 ± 0.042 |
| ACACCTATAAATTAAGTGCATTTTTTTTGATGTTAT | 9.45 ± 0.46 |
| ATAATAAATACACTAGTGCAAAATAATATATGTACT [GTGCAC_site9707] | 10.4 ± 0.22 |
| TATTAATTTCTTTTTTCTCATCACTTTCAAAATGAA [CACACA_negctrl_site1055] | 7.9 ± 0.47 |
| ATTTTACATATTTGCACACATATATTTAAATACATA [CACACA_site4627] | 9.85 ± 0.28 |
| GTATTATTTTATGATGCATGTGTATTTCATATATGC [TGCATGCA_site660] | 7.74 ± 0.49 |
| CTAGGTATGCTTTAAACATGCAAAAATACAAATTAC [TGCATGCA_site239] | 7.97 ± 0.76 |
| TTTTAGCTATTTTAATATAATGAAGCAAAAAATAAA [TGCATGCA_negctrl_site576] | 7.82 ± 0.085 |
| TGATTCAATTTATGCACACTAAAAATTAATTATATT [CACACA_site271] | 9.65 ± 0.23 |
| TTTTTTCAATTTTTTTTAAATAAACCACAAAAAAAA [CACACA_negctrl_site1701] | 7.74 ± 0.49 |
| TATTTTTATTTATAACGTACGAAAAATGTATATAAT [XGTACX_site703] | 7.96 ± 0.35 |
| AAAGATATAAATTACTGTACTAATGAAATTGGTAAA [XGTACX_site3582] | 7.67 ± 0.28 |
| TTCTGACCAATGCTATAAAATAATACAAAAGAAAAA [GTGCAC_negctrl_site3] | 7.83 ± 0.35 |
| ATTTTTGTTATTACATGTACCCATAATTATTATTAA [XGTACX_site3558] | 8.58 ± 0.75 |
| TTTTTTAAAATATAAAATATGTACAAATATGTTGAA [GTGCAC_negctrl_site379] | 7.97 ± 0.3 |
| ACCAATAAATATTTGGTGCATACATATATATATATA | 10.31 ± 0.064 |
| AATTTTTTTTTTTTTTTTTTTTATATATGTGTGTGT [XGTACX_negctrl_site129] | 7.59 ± 0.28 |
| AATGTAACAACTTTTTGTACTTAAGAAATAATAAAT [XGTACX_site3310] | 7.64 ± 0.61 |
